# In the library only some 21% were active in any assay of this set; here they are far more common.
# CYP2C19 activ = activators of human cytochrome P450 2C19; recombinant CYP2C19, luciferin-H EGE luminescence; stronger effect = higher value; 0 = fully inhibited enzyme, 1 = untreated enzyme; activation factor at 5 µM; AID 1025; 96,000 tested, under 10 active; P33261;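 active means activation factor of at least 2 at 5 µM in the primary screen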;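 further: 0 = wells with 2.5 mM tranylcypromine and 1 = vehicle-only wells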
# Target sequence (P33261 whole entry, looked up): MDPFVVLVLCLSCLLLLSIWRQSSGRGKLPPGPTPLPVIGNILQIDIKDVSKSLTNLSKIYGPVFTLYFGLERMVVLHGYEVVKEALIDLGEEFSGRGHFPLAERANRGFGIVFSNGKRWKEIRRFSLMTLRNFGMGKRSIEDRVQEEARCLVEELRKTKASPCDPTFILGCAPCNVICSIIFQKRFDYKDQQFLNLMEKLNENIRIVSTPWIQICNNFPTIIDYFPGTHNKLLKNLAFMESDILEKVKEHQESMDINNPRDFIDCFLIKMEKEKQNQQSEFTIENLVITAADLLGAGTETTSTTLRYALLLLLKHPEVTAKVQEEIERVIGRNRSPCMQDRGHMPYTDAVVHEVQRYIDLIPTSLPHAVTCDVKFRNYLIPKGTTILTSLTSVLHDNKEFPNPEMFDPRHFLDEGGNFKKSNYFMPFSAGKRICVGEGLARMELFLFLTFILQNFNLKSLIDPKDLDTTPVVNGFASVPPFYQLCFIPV
# MRP reversal = MRP-mediated drug resistance reversal | H69AR cells + 2 uM doxorubicin, CellTiter-Glo, 72 h | actives 0.04% (n = 85,000) | AID 602 | differential viability (reversal), % at 10 µM;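 active means viability drop by adding the cancer drug above about 55%, with treated viability meeting a 40% cutoff, limit read from the data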;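 further: viability without doxorubicin minus viability with 2 µM doxorubicin for each compound; larger differential means the compound sensitizes cells more to doxorubicin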
# MRP1 act = activators of MRP-1; H69AR cells + doxorubicin, viability rescue, CellTiter-Glo; actives 0.61% (n = 140,000); viability increase, % at 10 µM;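 active means viability gain under doxorubicin at or above a set limit, the compound median plus 3 SD, cut at about 4.7% in these data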;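 further: MRP-1 overexpressing cells given doxorubicin 25 µM after compound pretreatment; 18-22 h compound pretreatment then 72 h with doxorubicin before readout; 0% = doxorubicin-only wells and 100% = vehicle-treated cells without doxorubicin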
# CYP2C19 inh = inhibitors of human CYP2C19; AID 778; CYP2C19 Supersomes, luciferin-H EGE luminescence, 30 min; P33261; actives 21% (n = 96,000); inhibition, % at 5 µM;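 active means CYP2C19 inhibition above a set limit at 5 µM in the primary screen, cut at about 50% in these data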;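 further: plate controls were negative control wells for no effect and 2.5 mM tranylcypromine positive control for full effect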
# CYP2C9 inh = blocks human cytochrome P450 2C9. actives 20% (n = 96,000). CYP2C9 Supersomes, luciferin-H conversion, luminescence. inhibition, % at 5 µM;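 active means blocking of liver enzyme CYP2C9 beyond about 50% at 5 µM, limit read from the data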
# CYP2C9 activ = increases human cytochrome P450 2C9 activity; P11712; recombinant CYP2C9, luciferin-H conversion, luminescence; stronger effect = higher value; factor 1 = untreated enzyme, 0 = blocked; activation factor at 5 µM; actives 1.4% (n = 96,000);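 active means activation factor of 2 or more for CYP2C9 at a 5 µM dose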;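 further: 0 = sulfaphenazole-blocked wells and 1 = vehicle-only wells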
# * marks the source's active call; other numbers are inactive results; nt = not tested or not shown.
SMILES,CYP2C19 activ,MRP reversal,MRP1 act,CYP2C19 inh,CYP2C9 inh,CYP2C9 activ
CCCNC(=O)NCCc1c(C)[nH]c2ccccc12,0.6,-14,-1,45,-154,2.5*
Cc1ccc(NC(=O)Cn2c(=O)n(CCCCC(=O)NCc3ccco3)c(=O)c3ccccc32)cc1,0.5,-35,0,46,82*,0.2
COc1ccc(OCC(=O)N/N=c2\oc3c(OC)cccc3cc2C(N)=O)cc1,nt,nt,-3,nt,nt,nt
Cc1cccc(C(C)(C)C)c1OCCn1ccnc1,0,12,-2,98*,66*,0.3
O=C(c1n[nH]c2c1CCCC2)n1ccnc1,0.8,-17,-1,16,52*,0.5
COc1ccc(C2=Nn3c(nnc3-c3ccccc3OC)SC2)cc1OC,0.4,nt,-2,65*,53*,0.5
O=C(c1cc(-c2ccc(Cl)cc2Cl)on1)N1CCN(C(=O)c2ccco2)CC1,0.4,21,1,58*,26,0.7
CCn1c(-c2ccc(F)cc2)n[nH]c1=S,0.8,-7,0,18,17,0.8
CC(=O)N1CCCc2cc(S(=O)(=O)NCCC3=CCCCC3)ccc21,0.5,nt,-2,53*,11,0.9
N#Cc1ccc(NC(=O)CCc2ccc(S(=O)(=O)N3CCOCC3)cc2)cc1,0.8,nt,-1,15,70*,0.3
COc1nc(Nc2cccc(C(F)(F)F)c2)nc(OC)n1,0.9,8,-1,12,20,0.8
N#CC(C(=O)C12CC3CC(CC(C3)C1)C2)c1nc2ccccc2[nH]1 (centres undefined),0.7,-11,-1,33,62*,0.4
O=C(/C=C/c1ccc(OCCCF)cc1)NCc1ccc(Cl)cc1,0.7,nt,-2,34,10,0.9
CC(=O)Nc1ccc(N2CCN(C(C)=O)CC2)cc1,1.1,-10,1,-14,-8,1.1
Cc1cccc(C)c1OCCNC(=O)CCC(=O)c1ccccc1,nt,nt,0,nt,nt,nt
Cc1nc(NCc2ccco2)c2oc3ccccc3c2n1,0.2,nt,-2,77*,63*,0.4
O=C(O)CCC(=O)N1CCN(c2cccc(Cl)c2)CC1,0.9,-16,-1,6,-24,1.2
Cc1ccccc1-c1ccc(Nc2ccc(N3CCOCC3)cc2)nn1,0.6,1,-5,35,58*,0.4
COc1ccc(-n2c(-c3ccccc3)nnc2-c2ccc(Cl)cc2)cc1,1,nt,-5,-1,-4,1
COC(=O)c1ccccc1NC(=O)COC(=O)c1ccco1,0.6,nt,-4,36,12,0.9
CCOc1cc(/C=C2\SC(=N)N(c3nccs3)C2=O)ccc1OCCN1CCOCC1,nt,nt,-4,nt,nt,nt
Cc1cc(N2CCN(c3ccccc3)CC2)nc(-n2nc(C)cc2C)n1,0.4,0,-4,60*,90*,0.1
Cc1ccc(S(=O)(=O)NC(CC(=O)N2CCOCC2)c2ccco2)cc1 (centres undefined),0.6,5,-3,43,-14,1.1
COCCNS(=O)(=O)c1ccccc1,0.9,5,1,12,2,1
CC(=O)N1CCN(c2ccccc2NC(=O)c2cc(Br)ccc2Cl)CC1,0.6,-2,-1,36,59*,0.4
SMILES,CYP2C19 activ,MRP reversal,MRP1 act,CYP2C19 inh,CYP2C9 inh,CYP2C9 activ
Cc1ccc(N(C)C(=O)N2CCN(S(=O)(=O)c3ccc(C)cc3)CC2)cc1,0.1,20,-4,95*,56*,0.4
COc1ccccc1C1C(C#N)=C(N)N(c2cccnc2)C2=C1C(=O)CC(C)(C)C2 (centres undefined),nt,36,-5,nt,nt,nt
O=C(CC1Oc2ccccc2NC1=O)NC1CCCC1 (centres undefined),0.7,-9,-1,34,-138,2.4*
COc1cccc(C2(O)CCN(C(=O)C3CCC3)CC2)c1,0.4,-12,1,64*,47,0.5
CCNC(=O)CSc1nc2ccccc2c(=O)n1-c1cc(OC)ccc1OC,0.5,10,-3,49,73*,0.3
NC(=O)c1ccccc1NS(=O)(=O)c1ccccc1,0.7,36,1,25,-133,2.3*
c1ccc(-c2ccccc2-n2cnnn2)cc1,0.6,-6,1,43,18,0.8
O=C(NCc1cccnc1)c1ccc(COc2ccccc2Br)o1,0.2,6,0,79*,61*,0.4
CCOC(=O)CSc1nc(N)c(C#N)c(-c2cccs2)c1C#N,0.9,nt,3,9,20,0.8
Cc1nn(-c2ccccc2)c2sc(C(=O)N3CCOCC3)cc12,nt,8,-4,nt,nt,nt
Cc1ccc(N2CCN(C(=S)c3ccc(N(C)C)cc3)CC2)cc1,0.2,-4,-3,83*,77*,0.2
COc1ccc(C2CNC(=O)C2)cc1OC1CCCC1 (centres undefined),nt,2,-2,nt,nt,nt
COc1ccc(C(=O)N(Cc2nc(-c3ccc(C)cc3)no2)C(C)C)cc1OC,0.5,1,-1,55*,58*,0.4
CCCCCCn1c(SCC(=O)OC)nc2c1c(=O)[nH]c(=O)n2C,1.1,10,-1,-6,6,0.9
COC(=O)CN(c1ccc(F)cc1)S(=O)(=O)c1ccc2c(c1)OCCO2,0.5,12,-1,47,54*,0.5
CCc1ccc(N/C(SCc2cccc(F)c2)=C(/C#N)C(=O)NCc2ccco2)cc1,0.5,25,-4,55*,68*,0.3
COc1cccc(OC)c1C(=O)Nc1ccc(N2CCN(S(C)(=O)=O)CC2)cc1,0.8,nt,-1,23,-9,1.1
COc1ccc(CCNC(=O)c2nnc(Cc3ccc(Cl)cc3)o2)cc1OC,0.9,4,2,15,46,0.5
CCOc1ccc(NC(=S)NC(C)c2cccs2)cc1 (centres undefined),nt,nt,-2,nt,nt,nt
CC(C)(C)n1nnnc1C(c1ccncc1)N1CCCCCC1 (centres undefined),0.2,nt,-2,83*,73*,0.3
CCCc1cc(=O)oc2cc(Oc3ncccn3)ccc12,0.1,2,0,88*,37,0.6
Cc1oc2nc(SCCCC(=O)NCCO)nc(N)c2c1C,1.1,-4,-1,-8,-4,1
Cc1ccc(NC(=O)CC2C(=O)N(Cc3ccccc3)C(=S)N2NC(=O)c2ccccc2)c(C)c1 (centres undefined),nt,nt,-4,nt,nt,nt
Cc1cc(C(=O)N2CCC(C(F)(F)F)n3nccc32)on1 (centres undefined),1,4,0,0,-13,1.1
Cc1cccc(C)c1OCC(O)CNC(C)C (centres undefined),0.9,6,0,10,-15,1.2
COc1ccc2sc(NC(=O)c3ccco3)nc2c1,0.8,-8,-4,22,22,0.8
CC1(C)CC(=O)C2=C(C1)N(c1ccc(F)cc1)C(=O)C2(NC(=O)c1ccccc1)C(F)(F)F (centres undefined),nt,nt,-1,nt,nt,nt
COC(=O)C1CCCN1C(=O)COc1ccc(Br)cc1Cl (centres undefined),nt,nt,0,nt,nt,nt
O=C(Nc1nc(-c2ccncc2)cs1)C1c2ccccc2Oc2ccccc21,nt,nt,-2,nt,nt,nt
COc1ccc2c(C)nc(Nc3nc(C)cc(=O)[nH]3)nc2c1,nt,-4,nt,nt,nt,nt

# Compound activity as filed in PubChem.
